# Assay results: PubChem BioAssay (NCATS)
# Results filed as inconclusive are left out. The source made the active and inactive calls. Unless noted, calls follow the shape of the dose curve; as a rule, active = well fitted curve in either direction with a large enough effect (not every such curve was filed as active); inconclusive = small, poorly fitted or top-dose-only effect, or another doubt; inactive = flat fitted curve, though single readings scatter.
# Columns and labels:
# [1] = AP1 Signaling Pathway (AID 357); conditions: ME-180 AP-1-bla reporter, EGF-induced, beta-lactamase ratio, 5 h; at 7.69 µM (top of the series) unless noted;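 also: ME-180 reporter cells stimulated with EGF at its EC50 level; % is scaled to controls: 0 for no effect and ±100 for the full control effect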
# In short: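 AP-1-bla ME-180 cells, Opti-MEM + 0.5% dialyzed FBS, plated overnight 37 °C. Cpd titration + EC50 EGF, 5 h 37 °C. CCF4 2.5 h RT; ex 405, em 460/530 ratio → %activity, AC50.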
# [2] = NFAT Signaling Pathway (AID 444); conditions: Jurkat NFAT-bla M1, carbachol, beta-lactamase ratio, 5 h; at 7.69 µM (top of the series) unless noted;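 also: carbachol stimulus at about its EC50 of 1 µM final; % is scaled to controls: 0 for no effect and ±100 for the full control effect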
# In short: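 Jurkat cells with NFAT-driven β-lactamase reporter and co-expressed M1 receptor, stimulated with carbachol (final 1 uM, ~EC50), compound titration, 5 h at 37 °C. CCF4 loaded 1 h at RT; 460/530 nm ratio gave %activity and AC50.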
# [3] = Stat Signaling Pathway (AID 446); conditions: ME-180 (cervical carcinoma) SIE beta-lactamase reporter, IL-6 stimulated, 5 h; at 7.69 µM (top of the series) unless noted;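 also: ME-180 cervical cancer cells given 40 pM IL-6 alongside compound; SIE-controlled beta-lactamase reporter measured as 460/530 nm FRET emission ratio; % is scaled to controls: 0 for no effect and ±100 for the full control effect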
# In short: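 Compound effects on IL-6-induced STAT reporter activity were measured in ME-180 cells. After overnight culture, cells were co-treated with 40 pM IL-6 for 5 hrs before beta-lactamase substrate loading at room temperature.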
# [4] = biological target: Glucocorticoid receptor (Homo sapiens) (UniProt P04150); experiment: GR-EFC Redistribution (AID 451; calls by dose curve; also: potency is read from the fitted curve at half-maximal effect); conditions: CHO-K1 GR-EFC translocation, beta-gal luminescence, 2 h
# Sequence of Glucocorticoid receptor (Homo sapiens) (P04150 whole entry, looked up, the tested form may be a part): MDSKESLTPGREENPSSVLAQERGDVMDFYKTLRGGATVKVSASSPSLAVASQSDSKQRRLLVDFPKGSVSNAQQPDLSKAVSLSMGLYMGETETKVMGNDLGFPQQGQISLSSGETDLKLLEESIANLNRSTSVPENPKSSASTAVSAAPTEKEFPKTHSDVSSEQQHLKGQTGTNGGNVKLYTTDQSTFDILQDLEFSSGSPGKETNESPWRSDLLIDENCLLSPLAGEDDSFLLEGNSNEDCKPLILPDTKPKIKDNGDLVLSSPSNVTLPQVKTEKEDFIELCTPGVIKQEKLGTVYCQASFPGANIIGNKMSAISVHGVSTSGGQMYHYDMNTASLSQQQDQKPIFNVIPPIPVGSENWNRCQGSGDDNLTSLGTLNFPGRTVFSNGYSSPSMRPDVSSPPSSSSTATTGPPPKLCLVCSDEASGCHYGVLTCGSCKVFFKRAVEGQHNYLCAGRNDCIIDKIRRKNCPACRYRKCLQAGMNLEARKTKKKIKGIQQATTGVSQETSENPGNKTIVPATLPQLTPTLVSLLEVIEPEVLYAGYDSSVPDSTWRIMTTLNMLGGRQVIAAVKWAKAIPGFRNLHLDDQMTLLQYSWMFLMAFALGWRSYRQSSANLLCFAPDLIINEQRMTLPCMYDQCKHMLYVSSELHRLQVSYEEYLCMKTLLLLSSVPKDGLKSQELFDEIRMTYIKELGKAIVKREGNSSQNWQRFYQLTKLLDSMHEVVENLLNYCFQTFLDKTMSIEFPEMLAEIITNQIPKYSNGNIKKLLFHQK
# In short: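 CHO-K1 cells expressing nuclear EA and GR-ED fragments of b-gal; compounds titrated up to 46 uM final, 2 h at 37 C. GR nuclear translocation read as complemented b-gal luminescence after 1 h RT detection.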
# [5] = biological target: Mitogen-activated protein kinase 10 (Mus musculus) (UniProt Q61831); experiment: JNK3 AlphaScreen Assay (AID 530); conditions: JNK3 lysate, c-Jun phosphorylation; series mostly up to 57.1 µM;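 also: kinase came from lysate of stimulated human HepG2 cells; signal reports phosphorylation of biotinylated GST-cJun 1-79 at Ser73 with 10 µM ATP; % is scaled to controls: 0 for no effect and ±100 for the full control effect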
# In short: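 HepG2 lysate (IL-1b/TNFa pre-activated) + biotin-GST-cJun 1-79 + anti-pSer73 cJun; cpd titration, 15 min RT; ATP 10 uM start; Tris pH 7.6, MgCl2, DTT, vanadate; beads in EDTA buffer; AlphaScreen.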
# [6] = biological target: 3',5'-cyclic-AMP phosphodiesterase 4B (Homo sapiens) (UniProt Q07343); experiment: qHTS Assay for Inhibitors of PDE-IV (AID 607; active = well fitted activation curve with a large enough effect in the main read-out, with a control signal flat, not every such curve was filed as active; also: % of control where 0% means no effect); conditions: HEK293 ACTOne CNG channel cells, membrane potential fluorescence; series mostly up to 22.9 µM
# Sequence of 3',5'-cyclic-AMP phosphodiesterase 4B (Homo sapiens) (Q07343 whole entry, looked up): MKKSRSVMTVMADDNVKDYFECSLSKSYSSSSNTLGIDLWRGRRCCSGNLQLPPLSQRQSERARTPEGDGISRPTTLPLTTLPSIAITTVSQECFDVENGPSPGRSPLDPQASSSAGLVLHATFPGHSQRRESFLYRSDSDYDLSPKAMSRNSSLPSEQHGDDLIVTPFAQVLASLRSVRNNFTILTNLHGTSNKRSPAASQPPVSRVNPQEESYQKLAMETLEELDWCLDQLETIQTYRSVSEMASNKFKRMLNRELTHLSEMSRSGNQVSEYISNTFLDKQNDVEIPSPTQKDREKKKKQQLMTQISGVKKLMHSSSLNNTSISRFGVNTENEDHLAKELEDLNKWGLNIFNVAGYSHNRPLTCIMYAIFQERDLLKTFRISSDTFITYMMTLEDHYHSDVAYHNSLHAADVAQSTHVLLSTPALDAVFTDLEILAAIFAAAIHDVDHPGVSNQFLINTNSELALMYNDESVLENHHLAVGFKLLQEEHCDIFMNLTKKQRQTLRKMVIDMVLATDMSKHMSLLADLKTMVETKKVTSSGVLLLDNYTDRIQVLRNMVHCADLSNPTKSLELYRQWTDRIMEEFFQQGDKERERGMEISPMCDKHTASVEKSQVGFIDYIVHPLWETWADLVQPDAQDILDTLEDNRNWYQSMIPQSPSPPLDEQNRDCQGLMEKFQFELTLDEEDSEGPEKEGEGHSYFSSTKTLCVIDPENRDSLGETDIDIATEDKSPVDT
# In short: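 ACTOne HEK293 cells carry a modified cAMP-gated CNG channel and express endogenous PDE4; plated 1000 cells/well, compounds up to 22.9 uM final. Membrane-potential dye fluorescence (ex 535/em 590) was read; parental cells received 10 uM forskolin + 100 uM RO 20-1724.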
# [7] = qHTS Assay for Lipid Storage Modulators (AID 1519; calls by dose curve); conditions: Drosophila S3 cells, BODIPY lipid droplet/cell ratio, laser cytometry, cells loaded with oleic acid; for activity change, negative = inhibition: at 57.5 µM (top of the series)
# In short: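 Cells seeded at 5,000 per well were treated with compounds over a concentration series and loaded with oleic acid (400 uM, as added). Lipid droplet fluorescence (488 nm excitation, 500-530 nm channel) was read by laser-scanning cytometry and normalized to 20 uM Triacsin C.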
# [8] = Primary qHTS for small molecule stabilizers of the endoplasmic reticulum resident proteome: Secreted ER Calcium Modulated Protein (SERCaMP) assay (AID 1508630; active = well fitted curve in the direction sought with a large enough effect; an effect the other way counts as inactive or inconclusive; also: % is scaled to controls: 0 for no effect and ±100 for the full control effect); conditions: SH-SY5Y GLuc-SERCaMP (Gaussia luciferase released on ER calcium loss) secretion, thapsigargin, luminescence; series mostly up to 38.4 µM
# In short: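 The SH-SY5Y reporter protocol was run at 3 concentrations up to 38.3 uM (primary) or 11 concentrations (follow-up): 16 h compound, 100 nM thapsigargin for 4 h, then extracellular luciferase luminescence.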
# [9] = biological target: Cytochrome P450 1A2 (Homo sapiens) (UniProt P05177); experiment: p450-cyp1a2 (AID 410; calls by dose curve; also: potency is read from the fitted curve at half-maximal effect;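 as to activity change, negative = inhibition: -100% = full effect of reference inhibitor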); conditions: recombinant CYP1A2, luciferin-ME demethylation, luminescence; series mostly up to 57 µM
# Sequence of Cytochrome P450 1A2 (Homo sapiens) (P05177 whole entry, looked up): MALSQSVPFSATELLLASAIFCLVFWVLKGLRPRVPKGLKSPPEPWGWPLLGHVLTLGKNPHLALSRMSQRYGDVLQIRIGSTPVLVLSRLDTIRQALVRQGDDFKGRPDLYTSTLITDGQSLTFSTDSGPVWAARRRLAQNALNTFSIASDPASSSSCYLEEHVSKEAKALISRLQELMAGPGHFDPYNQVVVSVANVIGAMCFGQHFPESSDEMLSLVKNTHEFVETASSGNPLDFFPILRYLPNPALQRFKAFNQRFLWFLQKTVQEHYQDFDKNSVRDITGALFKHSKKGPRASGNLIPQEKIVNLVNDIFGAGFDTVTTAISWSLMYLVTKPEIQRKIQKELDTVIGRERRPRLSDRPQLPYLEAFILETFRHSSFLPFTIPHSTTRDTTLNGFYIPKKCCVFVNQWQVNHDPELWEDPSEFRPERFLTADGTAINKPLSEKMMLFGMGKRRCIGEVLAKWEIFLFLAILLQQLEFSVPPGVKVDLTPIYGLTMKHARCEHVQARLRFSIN
# In short: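 Read-out is luminescence from luciferin produced by CYP1A2 demethylation of Luciferin-ME (100uM, at Km). Detection reagent stopped the 60 min NADPH-dependent reaction; signals were normalized to 57 uM furafylline.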
# [10] = biological target: Lysosomal acid glucosylceramidase (Homo sapiens) (UniProt P04062); experiment: Glucocerebrosidase-p2 (AID 348; in the data active = potency below about 10 µM; also: potency is read from the fitted curve at half-maximal effect); conditions: purified GBA, blue fluorogenic substrate, 40 min
# Sequence of Lysosomal acid glucosylceramidase (Homo sapiens) (P04062 whole entry, looked up): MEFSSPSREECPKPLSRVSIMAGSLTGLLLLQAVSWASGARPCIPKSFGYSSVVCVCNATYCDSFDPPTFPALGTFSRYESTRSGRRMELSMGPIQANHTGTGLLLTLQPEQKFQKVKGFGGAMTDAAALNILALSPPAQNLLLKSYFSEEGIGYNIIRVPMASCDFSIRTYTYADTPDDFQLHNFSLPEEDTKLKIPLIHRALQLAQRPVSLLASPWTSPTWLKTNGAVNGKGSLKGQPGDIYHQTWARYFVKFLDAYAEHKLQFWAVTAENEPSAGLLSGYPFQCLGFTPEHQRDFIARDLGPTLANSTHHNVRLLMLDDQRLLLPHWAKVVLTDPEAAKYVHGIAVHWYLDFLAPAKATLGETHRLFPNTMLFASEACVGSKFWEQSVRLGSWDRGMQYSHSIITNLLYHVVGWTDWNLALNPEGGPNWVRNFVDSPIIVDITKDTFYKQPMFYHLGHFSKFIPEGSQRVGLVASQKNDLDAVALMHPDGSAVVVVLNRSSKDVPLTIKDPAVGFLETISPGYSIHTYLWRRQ
# In short: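 Normal human glucocerebrosidase (0.2 nM) with blue fluorogenic substrate (80 uM final) in citrate/phosphate pH 5.9 with 10mM sodium taurocholate, 0.01% tween-20; 40 min RT, NaOH/glycine stop; fluorescence Ex 365/Em 440; AC50 from a titration from 0.6 nM upwards.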
# [11] = biological target: Glucocorticoid receptor (Homo sapiens) (UniProt P04150); experiment: GR-GFP Redistribution (AID 450;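 active = compounds whose dose series gives a full or clear partial fitted curve of increased nuclear translocation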; also: potency is read from the fitted curve at half-maximal effect); conditions: U2OS GR-GFP nuclear translocation, laser cytometry, 2 h
# [12] = biological target: Cytochrome P450 2C9 (Homo sapiens) (UniProt P11712); experiment: qHTS Assay for Inhibitors and Substrates of Cytochrome P450 2C9 (AID 883; active = well fitted curve in the direction sought with a large enough effect; an effect the other way counts as inactive or inconclusive; also: % is scaled to controls: 0 for no effect and ±100 for the full control effect; nearly all actives have a fitted effect of over 60% in size); conditions: recombinant CYP2C9, luciferin-H luminescence, 60 min; series mostly up to 57.1 µM
# Sequence of Cytochrome P450 2C9 (Homo sapiens) (P11712 whole entry, looked up): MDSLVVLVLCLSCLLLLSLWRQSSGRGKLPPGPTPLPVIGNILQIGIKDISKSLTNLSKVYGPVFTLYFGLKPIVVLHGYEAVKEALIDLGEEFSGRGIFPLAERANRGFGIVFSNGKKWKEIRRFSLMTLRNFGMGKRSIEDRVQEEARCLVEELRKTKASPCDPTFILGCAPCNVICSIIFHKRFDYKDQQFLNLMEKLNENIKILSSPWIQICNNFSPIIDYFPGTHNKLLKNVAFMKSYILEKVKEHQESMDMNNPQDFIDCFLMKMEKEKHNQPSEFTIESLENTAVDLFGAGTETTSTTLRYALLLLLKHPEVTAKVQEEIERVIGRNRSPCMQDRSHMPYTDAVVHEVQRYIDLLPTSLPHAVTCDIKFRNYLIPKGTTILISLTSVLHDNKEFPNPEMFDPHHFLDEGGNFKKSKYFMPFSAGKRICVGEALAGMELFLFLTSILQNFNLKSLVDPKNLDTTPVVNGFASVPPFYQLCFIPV
# In short: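 Human CYP2C9 (10nM) with Luciferin-H at 100uM (its KM) in 25mM KPO4; compound preincubated 10 min at 37C, then NADPH regeneration for 60 min at 37C. Luciferin read by luminescence after detection reagent; normalized to 57uM sulphaphenazole as full inhibition.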
# [13] = biological target: Cytochrome P450 3A4 (Homo sapiens) (UniProt P08684); experiment: qHTS Assay for Activators of Cytochrome P450 3A4 (AID 885; active = well fitted curve in the direction sought with a large enough effect; an effect the other way counts as inactive or inconclusive; also: nearly all actives have a fitted effect of over 65% in size); conditions: recombinant CYP3A4, Luciferin-PPXE luminescence, 60 min; series mostly up to 57.1 µM
# Sequence of Cytochrome P450 3A4 (Homo sapiens) (P08684 whole entry, looked up): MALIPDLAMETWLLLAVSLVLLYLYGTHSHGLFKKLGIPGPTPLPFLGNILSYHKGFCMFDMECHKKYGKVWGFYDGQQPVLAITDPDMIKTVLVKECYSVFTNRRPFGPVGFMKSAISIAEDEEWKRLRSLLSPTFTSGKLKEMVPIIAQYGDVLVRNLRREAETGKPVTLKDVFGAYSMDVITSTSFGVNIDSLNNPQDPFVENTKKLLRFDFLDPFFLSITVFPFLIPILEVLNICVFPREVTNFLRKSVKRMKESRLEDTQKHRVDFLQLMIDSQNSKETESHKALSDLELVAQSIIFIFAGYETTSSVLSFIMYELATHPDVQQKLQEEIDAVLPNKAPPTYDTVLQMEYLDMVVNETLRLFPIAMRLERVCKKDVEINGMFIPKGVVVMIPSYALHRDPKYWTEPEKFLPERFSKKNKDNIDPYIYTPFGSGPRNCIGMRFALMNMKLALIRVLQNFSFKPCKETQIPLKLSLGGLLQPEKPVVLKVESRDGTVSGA
# In short: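 CYP3A4 activity: Luciferin-PPXE O-dealkylation, 25uM substrate, 200mM KPO4, RT throughout. Read-out is luciferase luminescence; higher values reflect activation.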
# [14] = biological target: Dual specificity protein kinase CLK4 (Homo sapiens) (UniProt Q9HAZ1); experiment: qHTS Assay for Inhibitors of CDC-like Kinase 4 (Kinase-Glo Assay) (AID 1770; active = well fitted curve in the direction sought with a large enough effect; an effect the other way counts as inactive or inconclusive; also: potency is read from the fitted curve at half-maximal effect; nearly all actives have a fitted effect of over 65% in size); conditions: recombinant Clk4, Kinase-Glo ATP depletion luminescence; series mostly up to 66.7 µM
# Sequence of Dual specificity protein kinase CLK4 (Homo sapiens) (Q9HAZ1 whole entry, looked up): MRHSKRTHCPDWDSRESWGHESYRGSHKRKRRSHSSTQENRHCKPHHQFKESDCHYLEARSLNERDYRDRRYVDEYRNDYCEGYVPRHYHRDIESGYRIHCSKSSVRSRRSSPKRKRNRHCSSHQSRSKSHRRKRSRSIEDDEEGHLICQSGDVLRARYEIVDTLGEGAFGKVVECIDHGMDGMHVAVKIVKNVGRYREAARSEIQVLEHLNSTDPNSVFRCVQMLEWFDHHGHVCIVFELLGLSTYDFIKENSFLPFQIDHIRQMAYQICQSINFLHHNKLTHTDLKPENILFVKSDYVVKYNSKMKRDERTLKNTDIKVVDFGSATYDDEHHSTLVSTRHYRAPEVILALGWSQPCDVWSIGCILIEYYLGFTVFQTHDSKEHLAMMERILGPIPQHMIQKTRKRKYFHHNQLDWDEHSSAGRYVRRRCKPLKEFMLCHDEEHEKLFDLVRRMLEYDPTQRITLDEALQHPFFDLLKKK
# In short: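 Substrate mix (RS peptide 100 uM, ATP 1 uM) dispensed, compound pinned in, then Clk4 added to 25 nM final. Incubated 4.5 h at RT; Kinase-Glo reagent added, luminescence read after 5 min.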
# [15] = biological target: Dual specificity protein kinase CLK4 (Homo sapiens) (UniProt Q9HAZ1); experiment: qHTS Assay for Inhibitors of CDC-like Kinase 4 (ADP-FP Assay) (AID 1795; active = well fitted curve in the direction sought with a large enough effect; an effect the other way counts as inactive or inconclusive;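 also: recombinant human CLK4 phosphorylating RS repeat peptide at 1 µM ATP; % is scaled to controls: 0 for no effect and ±100 for the full control effect; nearly all actives have a fitted effect of over 60% in size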); conditions: Transcreener ADP fluorescence polarization; series mostly up to 50 µM
# In short: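 Clk4 6.25 nM; RS peptide 100 uM; ATP 1 uM; 25 mM Tris pH 7.5, 10 mM MgCl2; 1 h reaction. ADP detected via antibody/orange tracer FP displacement; TG003 positive control.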
# [16] = biological target: Ubiquitin carboxyl-terminal hydrolase 1 (Homo sapiens) (UniProt O94782); experiment: Inhibitors of USP1/UAF1: Pilot qHTS (AID 504865; active = well fitted curve in the direction sought with a large enough effect; an effect the other way counts as inactive or inconclusive;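 also: rhodamine fluorescence freed from ubiquitin-rhodamine substrate followed over time; top concentration of the series differs between compounds; % is scaled to controls: 0 for no effect and ±100 for the full control effect; nearly all actives have a fitted effect of over 35% in size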); conditions: purified USP1/UAF1, Ub-rhodamine cleavage fluorescence; series mostly up to 54.9 µM
# Sequence of Ubiquitin carboxyl-terminal hydrolase 1 (Homo sapiens) (O94782 whole entry, looked up): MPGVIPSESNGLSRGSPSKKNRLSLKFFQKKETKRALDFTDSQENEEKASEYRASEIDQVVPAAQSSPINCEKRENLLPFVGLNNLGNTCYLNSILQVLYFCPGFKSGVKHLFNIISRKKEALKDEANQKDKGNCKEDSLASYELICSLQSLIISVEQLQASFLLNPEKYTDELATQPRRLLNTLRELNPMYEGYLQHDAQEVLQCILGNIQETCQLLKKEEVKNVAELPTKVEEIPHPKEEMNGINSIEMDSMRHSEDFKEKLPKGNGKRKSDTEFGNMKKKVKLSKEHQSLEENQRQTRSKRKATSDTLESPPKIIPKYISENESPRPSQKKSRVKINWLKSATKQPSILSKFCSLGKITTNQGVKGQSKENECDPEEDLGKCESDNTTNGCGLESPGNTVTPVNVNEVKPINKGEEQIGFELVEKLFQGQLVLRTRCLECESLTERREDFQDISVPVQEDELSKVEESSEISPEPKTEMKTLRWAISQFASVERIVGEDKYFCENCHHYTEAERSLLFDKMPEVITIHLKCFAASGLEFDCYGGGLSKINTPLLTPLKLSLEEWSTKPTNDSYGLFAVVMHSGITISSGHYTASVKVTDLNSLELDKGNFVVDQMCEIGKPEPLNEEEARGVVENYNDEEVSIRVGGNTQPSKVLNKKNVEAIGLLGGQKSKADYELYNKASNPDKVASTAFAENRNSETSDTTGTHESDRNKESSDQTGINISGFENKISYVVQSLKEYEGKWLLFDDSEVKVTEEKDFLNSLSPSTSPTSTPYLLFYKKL
# In short: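 In 50mM HEPES pH 7.8 containing 0.5mM EDTA, 1mM TCEP, 0.1 mg/ml BSA and 0.01% Tween-20, 1nM USP1/UAF1 is exposed to compound for 15 min, then Ub-Rho (150nM final) is added and fluorescence is read over time.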
# [17] = measured here: cell count channel max response
# [18] = measured here: lipid channel max response
SMILES,"activity change, negative = inhibition [1]","activity change, negative = inhibition [2]","activity, negative = inhibition [3]",Potency [4],outcome [5],Potency [6],"activity change, negative = inhibition [7]","max response [7, 17] [%]","max response [7, 18] [%]",Potency [8],Potency [9],Potency [10],Potency [11],Potency [12],Potency [13],Potency [14],Potency [15],Potency [16]
O=C(c1ccco1)N1CCC2(CC1)CCN(c1ncccn1)CC2,-7.74% (inactive),-8.3% (inactive),-7.06% (inactive),> 46 µM (inactive),inactive,inactive,5.72% (inactive),9.29,18.4,inactive,–,–,–,–,–,–,–,–
CN1CCCC2(CCN(C(=O)c3cccn3C)CC2)C1,-4.17% (inactive),-4.14% (inactive),7.29% (inactive),> 46 µM (inactive),inactive,inactive,1.86% (inactive),11.8,16.9,inactive,inactive,–,–,–,–,–,–,–
COc1ccc(C(=O)N2CCC3(CC2)CN(C(=O)Nc2ccccc2)C3)cc1,-1.19% (inactive),22.2% (inactive),-10.2% (inactive),> 46 µM (inactive),inactive,inactive,–,–,–,inactive,25.1 µM (active),> 11.4 µM (inactive),–,–,–,–,–,–
CCNc1ncc2nc(-c3cn(C)c4ccccc34)c(=O)n(-c3ccccc3)c2n1,2.53% (inactive),3.22% (inactive),-9.31% (inactive),> 46 µM (inactive),inactive,–,–,–,–,inactive,15.8 µM (active),> 11.4 µM (inactive),> 9.22 µM (inactive),inactive,inactive,20 µM (active),inactive,inactive
